Bioassay records deposited in PubChem by several laboratories.
Sampled rows, rich in hits. Any-hit rate of the full collection: about 5.4%.
ALR inh – inhibitors of human ALR sulfhydryl oxidase, primary screen, biochemical, H2O2 detection, HRP-luminol luminescence, single point; FAD-linked sulfhydryl oxidase ALR (Homo sapiens), P55789; AID 485317, 2010; purified ALR, DTT oxidation; inhibition, % (no concentration beside the values); 3.8% of 290,000 active;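 active means mean replicate inhibition above about 79%, with every replicate also reaching it, limit read from the data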
PP5 inh – PP5 phosphatase inhibitors, primary screen, biochemical, fluorescence; Serine/threonine-protein phosphatase 5 (Homo sapiens), P53041; purified PP5c, OMFP substrate fluorescence; inhibition, % at 6.7 µM; 0.18% of 320,000 active; AID 1987, 2009;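 active means inhibition above the campaign's mean inhibition across all tested compounds plus 3 SD, cut at about 9.5% in these data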;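 further: 0% = DMSO only and 100% = 100 µM cantharidin control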
Target sequence (P53041 whole entry, looked up): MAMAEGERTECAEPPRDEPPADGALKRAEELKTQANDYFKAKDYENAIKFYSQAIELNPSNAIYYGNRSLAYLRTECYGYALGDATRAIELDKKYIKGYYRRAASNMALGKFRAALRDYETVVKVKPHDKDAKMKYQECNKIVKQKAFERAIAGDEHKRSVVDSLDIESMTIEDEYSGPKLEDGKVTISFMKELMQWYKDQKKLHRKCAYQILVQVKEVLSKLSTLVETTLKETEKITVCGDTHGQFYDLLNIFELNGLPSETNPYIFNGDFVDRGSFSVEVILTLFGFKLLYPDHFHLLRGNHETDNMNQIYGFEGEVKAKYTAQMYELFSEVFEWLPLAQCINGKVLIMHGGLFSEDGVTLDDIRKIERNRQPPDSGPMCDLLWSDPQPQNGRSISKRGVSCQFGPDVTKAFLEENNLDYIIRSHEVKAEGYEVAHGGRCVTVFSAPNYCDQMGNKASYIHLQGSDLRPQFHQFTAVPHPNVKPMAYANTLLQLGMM
PP1 counter – PP1-alpha phosphatase inhibitors, primary screen, counter-screen for PP5 inhibitor project, biochemical, fluorescence, OMFP substrate, single point; inhibition, % at 6.7 µM; purified PP1alpha; 0.9% of 320,000 active; AID 2235, 2010;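 active means inhibition above the mean inhibition of all tested compounds plus 3 SD, computed separately for each screening campaign, cut at about 15% in these data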
Calb FLC – C. albicans growth inhibition with fluconazole, primary screen, CaCi-2 strain, Alamar Blue fluorescence | C. albicans CaCi-2 (fluconazole-resistant clinical isolate) + fluconazole, 48 h | growth inhibition, % (concentration not given with the values) | 0.57% of 300,000 active;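 active means growth inhibition above about 58% in most replicates, limit read from the data, passing the limit was not always enough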;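 further: all wells also contain fluconazole at 8 µg/ml as a sub-toxic cotreatment; 0% = median of DMSO wells and 100% = median of geldanamycin control wells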
CSC inhib – cancer stem cell viability inhibitors, primary screen, luminescence. AID 2717, 2010. cancer stem cell-like cells viability. 1.1% of 300,000 active. inhibition, % at 7.5 µM; in the data active means inhibition above about 75%; tested in HMLE shEcad cells
PP1 confirm – PP1 phosphatase inhibitors, confirmation, biochemical, fluorescence, OMFP substrate, triplicate; shares compounds with PP1 counter; purified PP1alpha; inhibition, % at 6.7 µM; 52% of 1,900 active; AID 2358, 2010;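 active means mean PP1 inhibition above a set limit taken from the earlier primary screen, cut at about 15% in these data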
PP5 inh counter – PP5 phosphatase inhibition by PP1 hits, confirmation, counter-screen for PP1 inhibitor project, biochemical, fluorescence, triplicate | shares compounds with PP1 counter | purified PP5c, OMFP fluorescence | inhibition, % at 6.7 µM | 4% of 1,900 active | AID 2360, 2010;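 active means mean PP5 inhibition over triplicate wells above about 9.5% taken from the earlier PP1 screen, limit read from the data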
Starred values were filed as active, the others as inactive; u = inconclusive; x = no result given.

SMILES | ALR inh | PP5 inh | PP1 counter | Calb FLC | CSC inhib | PP1 confirm | PP5 inh counter
CCOC(=O)c1[nH]c2ccccc2c1CCCN1C(=O)c2ccccc2C1=O | -14.2 | 4.1 | 32.2* | 3.0 | x | 25.3* | 1.4
O=C(Nc1nc(-c2ccccn2)cs1)c1ccc(-c2ccccc2F)o1 | x | 3.2 | 19.5* | x | x | 30.5* | 12.2*
CCOC(=O)c1cnc(-n2nc(C)cc2C)nc1NNc1ncc(-c2ccccc2)cn1 | -2.3 | 3.4 | 22.7* | 5.5 | 36.7 | 21.6* | -2.3
Cc1ccc(S(=O)(=O)n2nccc2-c2c(-c3ccc(Cl)cc3)noc2C)cc1 | x | 1.0 | -0.6 | -0.3 | 38.0 | x | x
COn1c(-c2ccccc2)c(C=O)c2ccccc21 | 2.1 | 4.8 | -0.5 | 5.9 | 11.5 | x | x
O=C(Nc1nc(-c2ccccn2)cs1)Nc1ccc(F)cc1F | -5.7 | 2.1 | 38.2* | 3.5 | -13.7 | 41.9* | -1.0
COc1ccc(NC(=O)n2nc(OC(=O)c3cccs3)cc2N)cc1 | x | -0.2 | -1.1 | -12.0 | -2.3 | x | x
CCOC(=O)c1sc(-c2cccc(C(F)(F)F)c2)nc1O | 32.9 | -2.2 | 17.8* | -0.1 | -13.8 | 17.4* | -3.2
COc1ccc(-c2ccc(SCC(=O)c3cccs3)nn2)cc1 | 36.1 | 2.8 | 1.1 | -26.1 | 23.9 | x | x
Cc1cccc(NC(=O)c2cc3c(s2)-c2c(C)cccc2OC3)n1 | -3.6 | -1.6 | -1.7 | -2.4 | 30.3 | x | x
Cc1cc(C)n2nc(SCC(=O)N/N=C/c3ccccc3F)nc2n1 | -4.1 | 1.0 | -1.4 | -8.9 | 10.2 | x | x
Cc1ccc(Nc2cc(C)nc(NCc3ccccc3)n2)cc1 | 2.3 | 4.8 | 17.7* | 7.7 | u | 4.2 | 4.1
COc1ccc(Cn2c(SCc3ccccc3C)nc3cc(OC)c(OC)cc3c2=N)cc1 | -14.4 | 2.9 | 29.6* | 47.3 | 99.7* | 3.4 | -1.2
COc1ccc(-c2nnc(NC(=O)c3ccc(F)cc3)o2)cc1 | 21.7 | 3.5 | 24.4* | 92.1* | 27.2 | 25.1* | -2.5
CCOC(=O)CN1C(=O)N[C@@H](c2ccccc2)[C@H](C(C)=O)[C@H]1C | -0.7 | 2.1 | -5.8 | -13.5 | 4.2 | x | x
Cc1sc2nc(COC(=O)c3cccc(S(=O)(=O)N(C)c4ccccc4)c3)[nH]c(=O)c2c1C | -3.6 | 0.2 | 20.9* | 3.2 | 2.1 | 25.4* | -2.4
CCC(C)Sc1cccc(-c2nc3ccccn3c2NCc2ccccc2)c1 (stereo not drawn) | 63.2 | x | x | x | 67.5 | x | x
CCCn1c(CN2CCN(C(=O)OCC)CC2)nc2c1c(=O)n(C)c(=O)n2C | -6.6 | 3.6 | 54.5* | -0.4 | x | -5.0 | -2.7
CCCc1c(C)[nH]c2ccccc2c1=O | -9.2 | -0.3 | -3.0 | u | -12.0 | x | x
O=C(NCC1CCCCC1)c1cccc(-c2ccc(O)cc2)c1 | 82.5* | -1.8 | 18.3* | 27.0 | 52.9 | -2.0 | 0.3
Cc1cc(C)nc(-n2nc(C)c3c(=O)[nH]c(C(F)(F)F)nc32)n1 | -5.7 | 2.4 | 19.1* | -19.2 | 15.0 | -5.7 | -5.6
Clc1ccc(-c2cn3cc(Cl)ccc3n2)cc1 | 0.0 | 2.4 | -2.1 | -33.4 | 4.9 | x | x
CCn1cc(C(=O)O)c(=O)c2cc(F)c(N3CCN(C(=O)Nc4ccccc4)CC3)cc21 | x | 1.4 | 17.8* | u | -10.8 | 11.8 | -2.3
O=C(COC(=O)Cc1ccc(Cl)cc1)NCc1ccco1 | -2.3 | x | x | x | -14.7 | x | x
Cc1nn(Cc2ccccc2)c(C)c1NC(=O)c1cc2nc(-c3ccco3)cc(C(F)(F)F)n2n1 | 7.1 | 7.5 | 3.4 | x | 1.6 | x | x
